# Counter-ions that a name gives are not always drawn. ± gives the standard error. About 130 (10%) of roughly 1,300 compounds showed an effect of 50% or more. What follows is part of a selection rich in strong results, with near analogues and random picks from the rest.
# Tested on: Trichoderma virens ATCC 9645
# Assay: growth yield (OD600) with compound + IPBC relative to untreated control; higher = less growth inhibition
# Conditions: compound concentration: 100 uM, IPBC concentration: 200 ng/ml
# Outline: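 Library compounds (100 μM final), with or without a co-applied biocide (200 ng ml^−1), were added to 100 μl aliquots of Trichoderma virens ATCC 9645 spores at 15,000 spores ml^−1 in potato dextrose broth. Cultures were grown at 30 °C in 96-well plates, and OD600 was measured at 40 h and 72 h. Each growth value is a mean of duplicate screens, expressed relative to the control with neither agent.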
SMILES,growth yield (40 h) [%],growth yield (72 h) [%]
O=C(O)CNC(=O)C(CS)Cc1ccccc1 (configuration not stated) [Thiorphan] + CCCCNC(=O)OCC#CI [3-iodo-2-propynyl butylcarbamate (IPBC)],88.16 ± 0.48,90
Cc1ccc(C(=O)c2cc(O)c(O)c([N+](=O)[O-])c2)cc1 [Tolcapone] + CCCCNC(=O)OCC#CI [3-iodo-2-propynyl butylcarbamate (IPBC)],47.5 ± 3.3,56 ± 2.7
"NCC(CC(=O)O)c1ccc(Cl)cc1 (racemic) [Baclofen (R,S)] + CCCCNC(=O)OCC#CI [3-iodo-2-propynyl butylcarbamate (IPBC)]",96.1 ± 4,96.8 ± 3.2
CC[C@H]1OC(=O)[C@H](C)[C@@H](O[C@H]2C[C@@](C)(OC)[C@@H](O)[C@H](C)O2)[C@H](C)[C@@H](O[C@@H]2O[C@H](C)C[C@H](N(C)C)[C@H]2O)[C@](C)(O)C[C@@H](C)/C(=N\OCOCCOC)[C@H](C)[C@@H](O)[C@]1(C)O [Roxithromycin] + CCCCNC(=O)OCC#CI [3-iodo-2-propynyl butylcarbamate (IPBC)],97.2 ± 9.5,96.4 ± 4.3
C[C@@H](CN1CC(=O)NC(=O)C1)N1CC(=O)NC(=O)C1 [Dexrazoxane hydrochloride] + CCCCNC(=O)OCC#CI [3-iodo-2-propynyl butylcarbamate (IPBC)],109.4 ± 0.48,106 ± 4.2
C#C[C@]1(O)CC[C@H]2[C@@H]3CCC4=CC(=O)CC[C@]4(C)[C@H]3CC[C@@]21C [Ethisterone] + CCCCNC(=O)OCC#CI [3-iodo-2-propynyl butylcarbamate (IPBC)],105 ± 2.7,105 ± 3.2
Clc1cc(Cl)c(OCC#CI)cc1Cl [Haloprogin] + CCCCNC(=O)OCC#CI [3-iodo-2-propynyl butylcarbamate (IPBC)],5.24 ± 0.48,2.83 ± 1.6
CC1=Nc2ccc(Cl)cc2S(=O)(=O)N1 [Diazoxide] + CCCCNC(=O)OCC#CI [3-iodo-2-propynyl butylcarbamate (IPBC)],97.4 ± 4,100.8 ± 0.94
OC(c1ccccc1)(c1ccccc1)C1CCNCC1 [Azacyclonol] + CCCCNC(=O)OCC#CI [3-iodo-2-propynyl butylcarbamate (IPBC)],80.06 ± 0.32,91.2 ± 1.5
O=C(O)c1cccnc1 [Niacin] + CCCCNC(=O)OCC#CI [3-iodo-2-propynyl butylcarbamate (IPBC)],105 ± 1.9,102.8 ± 0.84
C/C(=C(\CCOP(=O)(O)O)SC(=O)c1ccccc1)N(C=O)Cc1cnc(C)nc1N [Benfotiamine] + CCCCNC(=O)OCC#CI [3-iodo-2-propynyl butylcarbamate (IPBC)],89.6 ± 4.1,90.3 ± 3.7
Cn1c(=O)c2c(ncn2CC(=O)O)n(C)c1=O [Acefylline] + CCCCNC(=O)OCC#CI [3-iodo-2-propynyl butylcarbamate (IPBC)],90.1 ± 2.1,91.1 ± 2
COc1cc(C)nc(-n2nc(C)cc2OC)n1 [Epirizole] + CCCCNC(=O)OCC#CI [3-iodo-2-propynyl butylcarbamate (IPBC)],92.3 ± 7.5,101 ± 6.2
O=C(Oc1cccc2cccnc12)c1ccccc1 [Benzoxiquine] + CCCCNC(=O)OCC#CI [3-iodo-2-propynyl butylcarbamate (IPBC)],36.4 ± 0.48,65.5 ± 0.73
C=CC1=C(C(=O)O)N2C(=O)[C@@H](NC(=O)/C(=N\OCC(=O)O)c3csc(N)n3)[C@H]2SC1 [Cefixime] + CCCCNC(=O)OCC#CI [3-iodo-2-propynyl butylcarbamate (IPBC)],104.8 ± 0.64,103
NC(=O)c1cccnc1 [Nicotinamide] + CCCCNC(=O)OCC#CI [3-iodo-2-propynyl butylcarbamate (IPBC)],106 ± 4.8,101.4 ± 0.94
c1ccc(CN(CC2=NCCN2)c2ccccc2)cc1 [Antazoline hydrochloride] + CCCCNC(=O)OCC#CI [3-iodo-2-propynyl butylcarbamate (IPBC)],82.76 ± 0.79,94.28 ± 0.94
C=CCN1CCCC1CNC(=O)c1cc2nn[nH]c2cc1OC (configuration not stated) [Alizapride hydrochloride] + CCCCNC(=O)OCC#CI [3-iodo-2-propynyl butylcarbamate (IPBC)],111.5 ± 0.32,107
OC(CNCC(O)C1CCc2cc(F)ccc2O1)C1CCc2cc(F)ccc2O1 (configuration not stated) [Nebivolol hydrochloride] + CCCCNC(=O)OCC#CI [3-iodo-2-propynyl butylcarbamate (IPBC)],11.3 ± 4.3,63.7 ± 18
Fc1ccc([C@@H]2CCNC[C@H]2COc2ccc3c(c2)OCO3)cc1 [Paroxetine Hydrochloride] + CCCCNC(=O)OCC#CI [3-iodo-2-propynyl butylcarbamate (IPBC)],68 ± 4.8,92.5 ± 2.5
NC[C@@H]1O[C@@H](O[C@H]2[C@H](O)[C@@H](O[C@H]3O[C@H](CO)[C@@H](O)[C@H](N)[C@H]3O)[C@H](N)C[C@@H]2N)[C@@H](O)[C@H](O)[C@H]1O [Kanamycin A sulfate] + CCCCNC(=O)OCC#CI [3-iodo-2-propynyl butylcarbamate (IPBC)],87.2 ± 9.4,93.4 ± 4.7
CC(=O)Oc1ccccc1C(=O)Oc1ccccc1C(=O)O [Acetylsalicylsalicylic acid] + CCCCNC(=O)OCC#CI [3-iodo-2-propynyl butylcarbamate (IPBC)],85 ± 1.8,89.7 ± 2.2
CC(C)(C)c1ccc(C(O)CCCN2CCC(C(O)(c3ccccc3)c3ccccc3)CC2)cc1 (configuration not stated) [Terfenadine] + CCCCNC(=O)OCC#CI [3-iodo-2-propynyl butylcarbamate (IPBC)],47.2 ± 9.1,90.09 ± 0.73
CC(C)(C(=O)O)c1ccc(C(O)CCCN2CCC(C(O)(c3ccccc3)c3ccccc3)CC2)cc1 (configuration not stated) [Fexofenadine hydrochloride] + CCCCNC(=O)OCC#CI [3-iodo-2-propynyl butylcarbamate (IPBC)],89.3 ± 5.4,95.5 ± 7.2
CCCCC(CC)CNC(=N)NC(=N)NCCCCCCNC(=N)NC(=N)NCC(CC)CCCC (configuration not stated) [Alexidine dihydrochloride] + CCCCNC(=O)OCC#CI [3-iodo-2-propynyl butylcarbamate (IPBC)],2.5415 ± 3.6e-15,2.94 ± 0.21
CCN(CC)C(=O)/C(C#N)=C/c1cc(O)c(O)c([N+](=O)[O-])c1 [Entacapone] + CCCCNC(=O)OCC#CI [3-iodo-2-propynyl butylcarbamate (IPBC)],88 ± 0.64,80.4 ± 1.4

# From the supplement of paper PMC8007513
